A selection: hits, their analogues and other compounds. The true share with any hit is near 3.7%.
Bead autofluor – flagged as autofluorescent in microsphere protease counterscreen; compound autofluorescence counterscreen, microsphere flow cytometry; active compounds read high; fluorescence intensity (test concentration not listed); hit rate 3.1% among 360,000; AID 624483; in the data active = fluorescence intensity above about 16000; inconclusive = no clear call, values can overlap the other calls
Vc quorum ag – induces V. cholerae light production without autoinducers; hit rate 0.16% among 350,000; AID 588436; V. cholerae BH1578 lux reporter, luminescence, 6 h; activation, % at 18.7 µM; in the data active = activation mostly above about 9.7%, no sharp cut-off; inconclusive = no clear call, values can overlap the other calls; inactive = mostly below about 3.7%
BoNT F protease – blocks Botulinum neurotoxin F light chain protease; Multiplex microsphere protease cleavage assay, flow cytometry; inhibition, % at 10 µM; hit rate 0.22% among 360,000; AID 588497; in the data active = inhibition above about 35%, passing the limit was not always enough; inconclusive = no clear call, values can overlap the other calls; also: plate controls were buffer without enzyme for full effect and enzyme alone for no effect
BJeLR viability – kills HRASV12-expressing BJeLR cells | BJeLR (HRASV12) viability, CellTiter-Glo ATP luminescence, 48 h | hit rate 0.17% among 300,000 | inhibition, % (test concentration not listed); in the data active = inhibition above about 50%; inconclusive = no clear call, values can overlap the other calls
Anthrax LF inh2 – inhibitors of Bacillus anthracis lethal factor protease; P15917; multiplex microsphere protease cleavage assay, LF; inhibition, % at 10 µM; hit rate 0.12% among 360,000; AID 588501; also: plate controls were buffer without enzyme for full effect and enzyme alone for no effect
Target sequence (P15917 whole entry, looked up): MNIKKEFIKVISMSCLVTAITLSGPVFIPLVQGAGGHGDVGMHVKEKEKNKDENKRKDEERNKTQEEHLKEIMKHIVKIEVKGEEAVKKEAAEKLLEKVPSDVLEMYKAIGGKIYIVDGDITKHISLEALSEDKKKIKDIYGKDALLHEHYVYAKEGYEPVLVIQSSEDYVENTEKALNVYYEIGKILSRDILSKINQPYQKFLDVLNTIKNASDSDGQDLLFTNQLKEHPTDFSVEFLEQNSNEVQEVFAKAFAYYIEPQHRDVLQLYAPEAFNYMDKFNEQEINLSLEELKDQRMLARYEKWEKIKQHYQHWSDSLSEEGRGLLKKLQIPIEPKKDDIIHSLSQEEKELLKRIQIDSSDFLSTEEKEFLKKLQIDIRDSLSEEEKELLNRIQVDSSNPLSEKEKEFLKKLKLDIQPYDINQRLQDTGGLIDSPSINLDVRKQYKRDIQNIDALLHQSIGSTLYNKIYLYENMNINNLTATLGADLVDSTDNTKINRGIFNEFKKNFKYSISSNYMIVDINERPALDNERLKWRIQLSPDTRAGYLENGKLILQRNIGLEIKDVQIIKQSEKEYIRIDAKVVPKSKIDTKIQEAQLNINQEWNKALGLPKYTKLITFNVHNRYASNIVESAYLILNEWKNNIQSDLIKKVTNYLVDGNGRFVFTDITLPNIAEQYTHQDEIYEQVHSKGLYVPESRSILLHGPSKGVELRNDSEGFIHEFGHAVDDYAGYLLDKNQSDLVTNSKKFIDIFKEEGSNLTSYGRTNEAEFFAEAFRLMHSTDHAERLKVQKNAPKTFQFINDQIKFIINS
BoNT A protease – blocks Botulinum neurotoxin A light chain protease | multiplex microsphere protease substrate cleavage, flow cytometry | inhibition, % at 10 µM | hit rate 0.17% among 360,000 | AID 588499; also: plate controls were buffer without enzyme for full effect and enzyme alone for no effect
Numbers without * were called inactive; i = inactive; u = inconclusive; x = no result shown. Rule as the data show it, unless noted: active = inhibition above about 30%; inconclusive = no clear call, values can overlap the other calls; inactive = below that.

SMILES	Bead autofluor	Vc quorum ag	BoNT F protease	BJeLR viability	Anthrax LF inh2	BoNT A protease
CC1CCCC/C1=N\NC(=S)Nc1ccccc1 (stereo not drawn)	3006	-1	3	0	8	0
COc1ccccc1NC(=O)Cc1csc(NC(=S)Nc2ccc(C)cc2)n1	16561*	i	-2	-8	-2	-1
O=C1NC[C@@H](CCCCN2C[C@H](Cc3ccccc3)N(CC3CCCCC3)C(=O)C2=O)N(CCc2ccccc2)C1=O	4085	x	0	x	-6	0
Cc1c(N2C(=O)CS/C2=N\N=C\c2ccc(Cl)cc2)c(=O)n(-c2ccccc2)n1C	10187	-2	1	x	-4	-1
O=C(CSc1nnc(-c2ccccc2)n1-c1ccccc1)N1c2ccccc2Sc2ccccc21	21718*	-1	5	6	-4	3
Nc1nonc1C(=O)NCCN=Cc1cc(Cc2ccccc2)cc(Br)c1O	17444*	i	-7	1	-1	-4
Cc1cc(NC(=O)CCC(=O)N2CCC3(CC2)OCCO3)no1	23557*	i	-5	-7	-1	-4
Cc1cccc(C(=O)N/N=C/c2ccncc2)c1	16845*	5	-3	4	-2	-2
O=C(Nc1ccn(Cc2ccccc2F)n1)c1ccc(COc2ccc(Br)cc2)cc1	24596*	0	-4	4	-3	u
COc1ccc(Cc2nnc(NC(=O)c3ccc(OC)c(OC)c3)s2)cc1OC	4416	-3	-8	3	-1	-1
O=C(NCc1cccnc1)c1cc(C2CCCN(S(=O)(=O)c3cccc4cccnc34)C2)on1 (stereo not drawn)	3904	i	7	x	-6	0
CC(=O)Nc1cccc(-c2ccnc3c2CC(C)(C(=O)Nc2cccnc2)O3)c1 (stereo not drawn)	3885	0	-2	x	-5	0
C=C(C)C1CC=C(C)/C(=N\NC(=O)CCC(=O)Nc2ccc(C)c(C)c2)C1 (stereo not drawn)	4330	i	-18	-7	1	-2
COc1ccc(C(=O)Nn2c(SCC(=O)NCc3ccccc3)nc3ccccc3c2=O)cc1	8897	x	-2	10	-11	1
Cc1cc(NCCC(C)C)n2nc(C)c(-c3ccccc3)c2n1	24144*	0	-6	1	-3	-2
OC(COCc1ccccc1)CN1CCN(c2ccccc2F)CC1 (stereo not drawn)	22811*	i	-1	2	-2	1
CN(C(=S)NC(=O)C1(C)CC1(Cl)Cl)c1ccccc1 (stereo not drawn)	23191*	i	-4	-7	1	0
CCC(=O)Nc1cc(Cl)ccc1C(=O)O	19235*	i	2	-1	2	u
CCc1nc2ccc(C(=O)Nc3ccc(Cl)c(Cl)c3)cn2c1N(C)Cc1ccc(OC)cc1	3783	0	2	x	-8	0
Cc1c(C(=O)NCc2cccc(C(F)(F)F)c2)sc(=O)n1Cc1ccccc1F	5604	0	-18	x	-2	0
O=S(=O)(c1ccccc1)c1nc(-c2ccco2)oc1NCCCN1CCOCC1	4174	4	16	4	-2	1
COc1ccc(C2c3ccc4ccccc4c3Oc3ncn(CCCN(C)C)c(=N)c32)cc1 (stereo not drawn)	3568	1	-24	54*	3	-2
Cc1ccc2ncc([N+](=O)[O-])n2c1	21684*	i	4	-6	-1	3
CCNC(=O)C1(C)CCN(C(=O)c2ccc(OC(F)F)cc2)C1 (stereo not drawn)	2836	i	3	x	-2	0
CCCCNS(=O)(=O)c1ccc(NS(=O)(=O)c2c(C)cc(C)cc2C)cc1	16873*	0	-4	-3	0	u
SMILES	Bead autofluor	Vc quorum ag	BoNT F protease	BJeLR viability	Anthrax LF inh2	BoNT A protease
O=c1[nH]c2cccnc2n1Cc1ccco1	21423*	i	-4	2	0	u
COc1cc2[nH]c(=O)n(CCCCCC(=O)N3CCN(c4ccccc4)CC3)c(=O)c2cc1OC	19560*	i	9	5	-2	6
CN1C(=O)S/C(=C/c2cccnc2)C1=O	21884*	i	-4	-6	-1	0
COC(=O)NNC(=O)COc1ccc(Br)c(C)c1	8226	i	1	2	2	0
O=C(c1ccco1)c1cc2c(ccc3ccccc32)oc1=O	22410*	2	3	-4	3	3
CCOC(=O)c1ccccc1NC(=O)c1ccc(Cl)c(S(=O)(=O)N2CCOCC2)c1	21650*	1	1	x	-9	u
CCOCCCn1c(=S)[nH]c2cc(C(=O)NCCOC)ccc2c1=O	19971*	-13	1	-5	-2	2
CCNC(=O)C1(C)CCCN(C(=O)CCc2cccs2)C1 (stereo not drawn)	3683	i	1	x	-1	1
N[C@@H](Cc1c[nH]c2ccccc12)c1nnc(SCc2ccccc2)o1	4809	-2	-14	8	-3	0
CCCN(CCC)C1Sc2ccc(C(=O)OC)cc2NC1=O (stereo not drawn)	19484*	i	1	5	-1	1
COC(=O)c1cc(Cl)ccc1NCC(N)c1ccccc1 (stereo not drawn)	6037	x	-23	x	-4	0
CCc1nc2ccc(C(=O)NCCOc3ccc(OC)cc3)cn2c1N(C=O)Cc1ccc(OC)cc1	3512	0	2	x	-9	0
CC1(C(=O)NCc2cccs2)CCN1C(=O)Cc1cccc2ccccc12 (stereo not drawn)	3897	0	-3	x	-6	0
COc1ccc(NC(=O)c2ccc(NC(=O)c3cccnc3)cc2)cc1	3732	-1	1	x	0	0
O=[N+]([O-])c1cc(Br)c(Nc2ccccc2)c([N+](=O)[O-])c1	3507	i	-6	60*	-1	-3
CCNc1nc(N2CCCCC2)nc(-n2nnc(C(=O)OCC)c2C)n1	23587*	i	-4	3	-4	u
Clc1ccccc1-c1nnc2sc(-c3ccco3)nn12	23775*	-4	-2	-5	1	-2
COCCNc1cc(C)nc2cc(-c3ccc(C)cc3)nn12	5635	0	-2	0	-1	0
COC(=O)c1ccc(-n2c(C)cc(/C=N/n3cnnc3)c2C)cc1	3597	i	0	-5	0	1
CN[C@H](C)C(=O)NC[C@H]1O[C@@H](n2cc(C)c(=O)[nH]c2=O)C[C@@H]1O	4914	-1	-2	x	-5	-1
CN(C)c1ncnc2c1ncn2[C@H]1CN(Cc2cccs2)C[C@@H](CO)O1	3391	0	6	x	-4	0
CC1=CCC(C(=O)O)(C(=O)N/N=C/c2cccs2)C(c2ccc(F)cc2)C1 (stereo not drawn)	8017	1	5	13	2	1
CCc1ccc(CN2CCC(Oc3cc(C(=O)NC4CC4)ccc3OC)CC2)cc1	2951	i	2	x	5	0
CCOC(=O)C1(C)CCN1C(=O)c1ccc2c(c1)CCO2 (stereo not drawn)	4058	-1	4	x	-4	0
COc1ccc(CN2C(=O)CCC2(C)C(=O)NC2CCCCCC2)cc1 (stereo not drawn)	23241*	i	1	-1	-3	-2
CC(C)COc1cccc(-c2cc(C(=O)N/N=C/c3ccncc3)c3ccccc3n2)c1	5808	0	4	x	5	0
Cc1ccc(NC(=O)NC2CCCCC2)cc1Cl	21618*	0	4	x	1	5

Compound activity (PubChem)
